Like-named read-outs stand apart in the source and are kept apart here.
Key:
CDK4-cyclinD1 = conditions: n = 1
CDK4-cyclinD3 = conditions: n = 1
CDK4 = conditions: n = 1
CDK5 = conditions: concentration: 1 μM, replicates: in singlicate; n = 1
CDK7 = conditions: concentration: 1 μM, replicates: in singlicate; n = 1
CDK8 = conditions: concentration: 1 μM, replicates: in singlicate; n = 1
CDK9 = conditions: concentration: 1 μM, replicates: in singlicate; n = 1
CDKL1 = conditions: concentration: 1 μM, replicates: in singlicate; n = 1
CDKL2 = conditions: concentration: 1 μM, replicates: in singlicate; n = 1
CDKL3 = conditions: concentration: 1 μM, replicates: in singlicate; n = 1
[1] = concentration: 1 μM, replicates: in singlicate
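Note: KINOMEscan kinase panel screen.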

Compound | %Inh (CDK4-cyclinD1; [1]) | %Inh (CDK4-cyclinD3; [1]) | %Inh (CDK4; [1]) | %Inh (CDK5) | %Inh (CDK7) | %Inh (CDK8) | %Inh (CDK9) | %Inh (CDKL1) | %Inh (CDKL2) | %Inh (CDKL3) | %Inh (CDK4-cyclinD1; 1 µM) | %Inh (CDK4-cyclinD3; 1 µM) | %Inh (CDK4; 1 µM)
Fc1ccc(-c2nc[nH]c2-c2ccncc2)cc1 [SB-217360] | 0% | 0% | 15% | 0% | 0% | 38% | 0% | 12% | 16% | 2% | – | – | –
O=C(Nc1n[nH]c2nc(-c3cccs3)c(Br)cc12)C1CCCC1 [SB-743341] | 11% | 40% | 16% | 24% | 60% | 75% | 27% | 10% | 87% | 0% | – | – | –
COc1ccc(Nc2nccc(-c3ccc(NC(=O)c4cc5cc(F)ccc5[nH]4)cc3)n2)cc1 [GSK1229496] | 0% | 0% | 39% | 0% | 0% | 20% | 0% | 0% | 0% | 0% | – | – | –
Nc1nccc(-c2c(-c3ccc(F)cc3)ncn2C2CCN(Cc3ccccc3)CC2)n1 [SB-219980] | 0% | 0% | 5% | 16% | 13% | 0% | 0% | 0% | 0% | 9% | – | – | –
O=C1NC(=O)C(c2ccc(Cl)cc2)=C1Nc1cccc(Cl)c1 [SB-317651] | 12% | 0% | 100% | 0% | 16% | 2% | 0% | 11% | 20% | 2% | – | – | –
COc1ccc(CSc2nnc(-c3ccc4ncsc4c3)o2)cc1C(F)(F)F | 0% | 0% | 0% | 2% | 0% | 15% | 0% | 0% | 0% | 0% | – | – | –
CSc1ccc(-c2nc3n(c2-c2ccncc2)CCC3)cc1 [SKF-105561] | 0% | 0% | 27% | 0% | 0% | 0% | 0% | 7% | 0% | 0% | – | – | –
O=c1cc(N2CCOCC2)nc2n(Cc3ccccc3F)ccn12 [GSK2297428] | 0% | 0% | 0% | 0% | 0% | 22% | 0% | 0% | 13% | 0% | – | – | –
CS(=O)(=O)Cc1ccc(Nc2nccc(-c3c(-c4cccc(NC(=O)C5CCCCC5)c4)nn4ncccc34)n2)cc1 [GSK350559] | – | – | – | 4% | 6% | 0% | 0% | 0% | 5% | 0% | 15% | 18% | 18%
CC[C@@H]1CO[C@H](C(=O)Nc2ccccc2)CN1c1cc(-c2ccc3c(N)n[nH]c3c2)nc(NC)n1 [GSK2376236] | 0% | 5% | 0% | 0% | 0% | 5% | 0% | 8% | 6% | 0% | – | – | –
Cc1ccccc1Cn1ccn2c(=O)cc(N3CCOCC3)nc12 [GSK2269905] | 0% | 0% | 0% | 0% | 0% | 0% | 0% | 12% | 15% | 0% | – | – | –
COc1ccc(CSc2nnc(-c3ccc4nccn4c3)o2)cc1C(F)(F)F | 7% | 13% | 0% | 10% | 13% | 21% | 0% | 21% | 7% | 18% | – | – | –
CCn1c(-c2ccccc2)nc2cnccc21 [SB-733416] | 0% | 6% | 3% | 0% | 0% | 0% | 0% | 0% | 9% | 0% | – | – | –
COc1ccc(CSc2nnc(-c3ccc4c(c3)CCO4)o2)cc1 | 0% | 0% | 0% | 0% | 0% | 0% | 0% | 0% | 0% | 0% | – | – | –
COC(=O)c1cccc(NC(=O)NC2CCN(c3ccnc(Nc4ccc(OC)cc4)n3)C2)c1 (stereo not shown) [GSK1379746] | 34% | 0% | 19% | 0% | 0% | 48% | 1% | 14% | 77% | 0% | – | – | –
CNc1cc(-c2ccc3c(N)n[nH]c3c2)nc(N)n1 [GSK2224810] | 3% | 0% | 18% | 0% | 2% | 26% | 0% | 17% | 0% | 0% | – | – | –
CC(=O)c1c(C)c2cnc(Nc3ccn(C)n3)nc2n(C2CCCC2)c1=O | 99.6% | 98.4% | 19% | 0% | 0% | 0% | 18% | 0% | 0% | 0% | – | – | –

Compound | %Inh (CDK4-cyclinD1; [1]) | %Inh (CDK4-cyclinD3; [1]) | %Inh (CDK4; [1]) | %Inh (CDK5) | %Inh (CDK7) | %Inh (CDK8) | %Inh (CDK9) | %Inh (CDKL1) | %Inh (CDKL2) | %Inh (CDKL3) | %Inh (CDK4-cyclinD1; 1 µM) | %Inh (CDK4-cyclinD3; 1 µM) | %Inh (CDK4; 1 µM)
CCCCc1nn2ncccc2c1-c1ccnc(NC2CC2)n1 [GW684374] | 0% | 12% | 21% | 0% | 0% | 0% | 0% | 0% | 15% | 0% | – | – | –
COc1cccc(C2=C(Nc3cc(Cl)c(O)c(Cl)c3)C(=O)NC2=O)c1 [SB-390767] | 0% | 0% | 0% | 5% | 0% | 0% | 0% | 1% | 20% | 0% | – | – | –
Nc1cccc(-c2ccc3c(N)n[nH]c3c2)n1 [GSK2192730] | 0% | 0% | 0% | 0% | 92.8% | 0% | 16% | 0% | 13% | 0% | – | – | –
CN1c2ccc(-c3ccc(C(N)=O)cc3)cc2-c2[nH]ncc2S1(=O)=O | 27% | 0% | 0% | 0% | 0% | 28% | 0% | 22% | 31% | 0% | – | – | –
Cl.Cl.Cl.N#Cc1ccc(CCNc2nccc(-c3cccc(CN4CCNCC4)c3)n2)cc1 [GSK2137462] | 0% | 24% | 0% | 0% | 69% | 0% | 22% | 2% | 6% | 0% | – | – | –
Cc1c(Cn2c(C)c(C)n3c(=O)cc(N4CCOCC4)nc23)cccc1C(F)(F)F [GSK2328680] | 0% | 0% | 0% | 0% | 0% | 34% | 0% | 100% | 6% | 0% | – | – | –
COc1ccc(Nc2nccc(N3CCC(NC(=O)C(C)c4ccc(Cl)cc4)C3)n2)cc1 (stereo not shown) [GSK1379735] | 0% | 0% | 23% | 0% | 0% | 35% | 0% | 100% | 29% | 0% | – | – | –
Cc1ccc(NC(=O)Nc2ccccc2F)cc1-c1ccc(C(=O)Nc2ccncc2)cc1 [GSK1398477] | 0% | 0% | 0% | 5% | 0% | 19% | 3% | 7% | 30% | 0% | – | – | –
CNc1nc(-c2ccc3c(N)n[nH]c3c2)cc(N2C[C@@H](C(=O)NC3CCCCC3)OC[C@H]2C)n1 [GSK2375584] | 3% | 7% | 100% | 0% | 3% | 45% | 0% | 13% | 0% | 0% | – | – | –
CC(C)c1cc(-c2ccc3c(N)n[nH]c3c2)nc(N)n1 [GSK2250882] | 0% | 0% | 0% | 0% | 0% | 20% | 0% | 23% | 20% | 0% | – | – | –
COc1ccc2cc(-c3nc(-c4ccccc4C(C)C)[nH]c3-c3ccncc3)ccc2c1 [SB-660566] | 0% | 19% | 9% | 0% | 0% | 0% | 0% | 0% | 9% | 0% | – | – | –
Cc1cnc(N)c(/C=C/c2cncc(C(=O)NCCc3ccc(Cl)cc3Cl)c2)c1.Cl [GSK190937] | 0% | 0% | 16% | 0% | 0% | 88% | 0% | 0% | 15% | 0% | – | – | –
Cc1cccc2c(-c3ccncn3)c(-c3ccc(F)cc3)nn12 [GW515532] | 0% | 0% | 0% | 0% | 0% | 10% | 0% | 0% | 13% | 0% | – | – | –
Fc1ccc(-c2nn3cccc(F)c3c2-c2ccncc2)cc1 [GW475620] | 1% | 0% | 24% | 17% | 0% | 15% | 0% | 0% | 14% | 0% | – | – | –
CNc1nc(-c2ccc3c(N)n[nH]c3c2)cc(N2C[C@@H](C(=O)Nc3ccccc3)CC[C@H]2C)n1 [GSK2298859] | 0% | 2% | 25% | 0% | 0% | 7% | 0% | 3% | 0% | 0% | – | – | –
Cc1c(Cn2c3ccccc3n3c(=O)cc(N4CCOCC4)nc23)cccc1C(F)(F)F [GSK2306394] | 0% | 0% | 0% | 0% | 0% | 0% | 100% | 0% | 16% | 0% | – | – | –
Nc1ncnc2occ(-c3ccc4c(c3)CCN4C(=O)Cc3cc(F)ccc3F)c12 [GSK2645446] | 0% | 0% | 18% | 0% | 0% | 79% | 0% | 17% | 0% | 0% | – | – | –
